Measurements as given in article PMC5700166.
Residue numbers refer to the chain shown, from its start.

What was measured:
Experiment in all cases: protein-binding microarray (PBM); PBM: ~300 nM protein, 6 mM HEPES pH 7.8, 80 mM KCl, 0.5 mM EDTA, 0.5 mM EGTA, 6% glycerol, 35 ng/ul poly-dIdC, 1% milk, 1 h, room temperature; Ap Aiptasia and Nv Nematostella (sea anemones) / Co Capsaspora / Aq Amphimedon (sponge) / Dm Drosophila / Hu human; RHD is the Rel homology domain; high values mean tight binding
Settings in all cases: dsDNA, one strand shown
GST-Ap-NF-kB RHD = target: T1, GST-Ap-NF-kB RHD (Exaiptasia pallida (Aiptasia), UniProt A0A913YAJ5 2-422)
T1 sequence: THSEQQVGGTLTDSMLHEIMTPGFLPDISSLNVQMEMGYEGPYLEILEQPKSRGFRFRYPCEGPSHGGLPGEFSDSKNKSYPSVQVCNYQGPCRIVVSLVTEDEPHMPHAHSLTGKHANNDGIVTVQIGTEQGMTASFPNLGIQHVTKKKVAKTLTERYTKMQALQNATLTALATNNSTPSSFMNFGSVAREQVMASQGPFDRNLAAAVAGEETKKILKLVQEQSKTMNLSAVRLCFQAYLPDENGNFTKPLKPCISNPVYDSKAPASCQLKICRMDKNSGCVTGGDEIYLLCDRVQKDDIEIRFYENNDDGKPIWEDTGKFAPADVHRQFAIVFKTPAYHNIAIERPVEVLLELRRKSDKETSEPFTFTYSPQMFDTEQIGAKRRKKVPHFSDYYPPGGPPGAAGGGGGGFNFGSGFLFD

[1] = target: T2, GST-Nv-NF-kB (Cys allele) (Nematostella vectensis, UniProt E5G601 2-411)
T2 sequence: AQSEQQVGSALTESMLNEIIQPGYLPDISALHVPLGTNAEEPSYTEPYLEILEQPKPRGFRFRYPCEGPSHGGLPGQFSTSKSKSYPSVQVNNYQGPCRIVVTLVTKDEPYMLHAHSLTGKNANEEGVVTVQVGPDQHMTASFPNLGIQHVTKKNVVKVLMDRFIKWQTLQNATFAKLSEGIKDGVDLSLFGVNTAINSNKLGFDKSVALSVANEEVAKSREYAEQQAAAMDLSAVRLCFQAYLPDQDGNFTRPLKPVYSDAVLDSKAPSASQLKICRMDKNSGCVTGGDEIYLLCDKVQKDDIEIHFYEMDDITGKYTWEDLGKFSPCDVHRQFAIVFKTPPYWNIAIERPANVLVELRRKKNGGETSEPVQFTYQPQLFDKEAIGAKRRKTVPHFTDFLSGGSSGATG

[2] = target: T3, GST-Nv-NF-kB (Ser allele) (Nematostella vectensis, UniProt A7UNT2 2-411)
T3 sequence: T2 sequence with Q21R, C66S, S207N, E215Q, V217A, E225K, A268E, D399E

GST-Co-NF-kB = target: T4, GST-Co-NF-kB (Capsaspora owczarzaki, UniProt F1ARL5 200-546)
T4 sequence: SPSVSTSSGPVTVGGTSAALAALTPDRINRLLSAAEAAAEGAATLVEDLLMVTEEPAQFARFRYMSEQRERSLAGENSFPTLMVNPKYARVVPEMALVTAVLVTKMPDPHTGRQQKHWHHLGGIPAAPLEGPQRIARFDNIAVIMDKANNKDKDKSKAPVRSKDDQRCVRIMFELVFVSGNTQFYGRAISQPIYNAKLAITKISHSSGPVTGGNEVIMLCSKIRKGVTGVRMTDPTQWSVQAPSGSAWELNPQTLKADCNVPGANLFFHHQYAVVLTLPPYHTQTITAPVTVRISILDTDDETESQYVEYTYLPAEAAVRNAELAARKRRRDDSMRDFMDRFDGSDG

GST-Dm-Relish = target: T5, GST-Dm-Relish (Drosophila melanogaster, UniProt Q94527 99-473)
T5 sequence: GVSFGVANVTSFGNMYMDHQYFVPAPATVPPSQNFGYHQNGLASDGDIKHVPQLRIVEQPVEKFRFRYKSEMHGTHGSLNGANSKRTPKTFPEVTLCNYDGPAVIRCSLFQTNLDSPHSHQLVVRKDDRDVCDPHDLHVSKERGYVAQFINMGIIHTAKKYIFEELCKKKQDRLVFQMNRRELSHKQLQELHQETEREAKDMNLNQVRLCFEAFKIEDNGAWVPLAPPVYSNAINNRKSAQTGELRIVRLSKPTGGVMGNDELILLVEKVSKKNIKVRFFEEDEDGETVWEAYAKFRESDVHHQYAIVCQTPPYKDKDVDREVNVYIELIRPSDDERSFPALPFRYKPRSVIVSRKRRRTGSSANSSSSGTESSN

GST-Aq-NF-kB = target: T6, GST-Aq-NF-kB (Amphimedon queenslandica, UniProt A9Y5G7 2-389)
T6 sequence: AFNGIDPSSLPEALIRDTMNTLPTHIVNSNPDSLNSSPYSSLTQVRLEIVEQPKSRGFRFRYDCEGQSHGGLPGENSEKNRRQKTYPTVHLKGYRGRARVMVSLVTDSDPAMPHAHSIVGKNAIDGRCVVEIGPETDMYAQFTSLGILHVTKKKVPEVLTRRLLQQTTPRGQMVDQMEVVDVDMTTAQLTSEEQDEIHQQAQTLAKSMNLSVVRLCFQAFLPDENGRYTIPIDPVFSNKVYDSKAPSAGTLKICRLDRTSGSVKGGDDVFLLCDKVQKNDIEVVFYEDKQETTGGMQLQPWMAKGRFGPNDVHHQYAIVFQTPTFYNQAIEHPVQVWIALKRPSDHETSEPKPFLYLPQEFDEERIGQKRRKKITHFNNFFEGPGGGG

GST-Hu-p50 = GST-Hu-p50 (Homo sapiens, UniProt P19838 7-356)
GST-Hu-p50, sequence (P19838 7-356): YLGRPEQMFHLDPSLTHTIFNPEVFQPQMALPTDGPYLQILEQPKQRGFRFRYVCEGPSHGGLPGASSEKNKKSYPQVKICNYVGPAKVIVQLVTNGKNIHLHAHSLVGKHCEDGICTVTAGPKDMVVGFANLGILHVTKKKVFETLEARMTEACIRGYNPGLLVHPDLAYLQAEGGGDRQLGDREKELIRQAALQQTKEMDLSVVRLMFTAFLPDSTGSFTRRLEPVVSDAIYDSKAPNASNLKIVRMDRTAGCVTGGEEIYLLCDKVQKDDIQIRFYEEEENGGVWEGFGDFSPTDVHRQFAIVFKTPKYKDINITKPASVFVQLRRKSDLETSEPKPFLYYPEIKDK

Sequence | binding signal (GST-Ap-NF-kB RHD) [z-score] | binding signal [1] [z-score] | binding signal [2] [z-score] | binding signal (GST-Co-NF-kB) [z-score] | binding signal (GST-Dm-Relish) [z-score] | binding signal (GST-Aq-NF-kB) [z-score] | binding signal (GST-Hu-p50) [z-score]
CCGATTAACATCACATGGGAATCTGATGTTAATCGGGTCTTGATTCGCTTGACGCTGCTG | 1 | 2.19 | 2.46 | 1.08 | 1.82 | 1.14 | 1.59
CCGATTAACATCACGGGGAAATCTGATGTTAATCGGGTCTTGATTCGCTTGACGCTGCTG | 7.76 | 8.56 | 10.6 | 10.1 | 6.19 | 6.37 | 6.25
CCGATTAACATCAAAAGGGGATATGATGTTAATCGGGTCTTGATTCGCTTGACGCTGCTG | 4.87 | 5.63 | 7.56 | 2.09 | 2.06 | 3.8 | 4.41
CCGATTAACATCAAACGCCCCCCTGATGTTAATCGGGTCTTGATTCGCTTGACGCTGCTG | 4.79 | 4.46 | 3.85 | 3.84 | 4.9 | 5.57 | 5.03
CCGATTAACATCAGGGGGTGCACTGATGTTAATCGGGTCTTGATTCGCTTGACGCTGCTG | 3.65 | 2.71 | 3.9 | 2.55 | 6.6 | 4.95 | 4.23
CCGATTAACATCAGGGGTAATTATGATGTTAATCGGGTCTTGATTCGCTTGACGCTGCTG | 3.8 | 4.02 | 4.62 | 6.05 | 2.03 | 3.96 | 4.51
CCGATTAACATCAGGGAATACCCTGATGTTAATCGGGTCTTGATTCGCTTGACGCTGCTG | 8.89 | 11.2 | 8.44 | 3.79 | 9.63 | 10.2 | 6.01
CCGATTAACATCAAAATCCCAGTTGATGTTAATCGGGTCTTGATTCGCTTGACGCTGCTG | 1.67 | 1.47 | 1.74 | 1.27 | 5.96 | 1.75 | 1.82
CCGATTAACATCACCTTTTTCCCTGATGTTAATCGGGTCTTGATTCGCTTGACGCTGCTG | 3.29 | 4.53 | 6.24 | 5.31 | 1.92 | 3.4 | 4.16
CCGATTAACATCAAGGGGATTTATGATGTTAATCGGGTCTTGATTCGCTTGACGCTGCTG | 7.79 | 9.15 | 11.3 | 3.44 | 8.3 | 6.25 | 7.34
CCGATTAACATCAGATAATTCCCTGATGTTAATCGGGTCTTGATTCGCTTGACGCTGCTG | 5.7 | 7.58 | 6.02 | 4.01 | 3.74 | 7.02 | 4.73
CCGATTAACATCAATATTTTCCCTGATGTTAATCGGGTCTTGATTCGCTTGACGCTGCTG | 4.35 | 6.75 | 8.82 | 6.01 | 2.69 | 4.5 | 5.3
CCGATTAACATCACCCCATCCCCTGATGTTAATCGGGTCTTGATTCGCTTGACGCTGCTG | 4.19 | 2.64 | 4.17 | 2.99 | 2.37 | 3.17 | 3.3
CCGATTAACATCAAGGGAACTCCTGATGTTAATCGGGTCTTGATTCGCTTGACGCTGCTG | 3.72 | 3.17 | 1.27 | 1.28 | 5.67 | 4.45 | 2.28
CCGATTAACATCACGTACTTCCCTGATGTTAATCGGGTCTTGATTCGCTTGACGCTGCTG | 1.66 | 1.92 | 1.78 | 1.1 | 7.92 | 3.04 | 1.38
CCGATTAACATCAGGGGGAATGATGATGTTAATCGGGTCTTGATTCGCTTGACGCTGCTG | 6.17 | 7.14 | 7.16 | 6.6 | 3.1 | 4.98 | 5.4
CCGATTAACATCAGGGGGACACCTGATGTTAATCGGGTCTTGATTCGCTTGACGCTGCTG | 5.64 | 4.46 | 4.25 | 5.26 | 4.25 | 5.46 | 4.49
CCGATTAACATCAACGAATTCCCTGATGTTAATCGGGTCTTGATTCGCTTGACGCTGCTG | 2.81 | 4.07 | 4.93 | 2.64 | 2.28 | 3.08 | 3.08
CCGATTAACATCAAATAACCCCCTGATGTTAATCGGGTCTTGATTCGCTTGACGCTGCTG | 7.15 | 7.1 | 7.94 | 4.2 | 8.44 | 7.02 | 6.17
CCGATTAACATCACAACTTTCCCTGATGTTAATCGGGTCTTGATTCGCTTGACGCTGCTG | 3.73 | 5.95 | 6.13 | 4.34 | 2.04 | 5.94 | 4.21
CCGATTAACATCACAAAAAACCCTGATGTTAATCGGGTCTTGATTCGCTTGACGCTGCTG | 3.76 | 4.37 | 4.38 | 1.78 | 5.51 | 5.58 | 4.61
CCGATTAACATCAGGGAAAAGTATGATGTTAATCGGGTCTTGATTCGCTTGACGCTGCTG | 3.35 | 4.5 | 6.25 | 4.73 | 1.56 | 3.86 | 2.97
CCGATTAACATCAGCGGGAATCCTGATGTTAATCGGGTCTTGATTCGCTTGACGCTGCTG | 2.44 | 3.26 | 2.64 | 2.25 | 6.33 | 3.03 | 2.21
